Drawing on PubChem BioAssay AID777 (Sanford-Burnham Center for Chemical Genomics, 2007), this text covers inhibition for 99 compounds.

Each structure is given as a SMILES string. Hit rate of the full screen: of about 96,000 compounds, about 19,000 (20%) were called active.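 How the source made its calls: active means blocking of liver enzyme CYP2C9 beyond about 50% at 5 µM (limit read from the data); inactive means the rest.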 Not all results are given here.

The test deals with Cytochrome P450 2C9 (Homo sapiens) (UniProt P11712). The test is described as follows: blockers of cytochrome P450 2C9 activity – biochemical, luminescence, ADME assay, primary screen (AID 777). As to conditions: CYP2C9 Supersomes, luciferin-H conversion, at 5 µM, stronger effect = higher value.
Sequence of Cytochrome P450 2C9 (Homo sapiens) (P11712 whole entry, looked up): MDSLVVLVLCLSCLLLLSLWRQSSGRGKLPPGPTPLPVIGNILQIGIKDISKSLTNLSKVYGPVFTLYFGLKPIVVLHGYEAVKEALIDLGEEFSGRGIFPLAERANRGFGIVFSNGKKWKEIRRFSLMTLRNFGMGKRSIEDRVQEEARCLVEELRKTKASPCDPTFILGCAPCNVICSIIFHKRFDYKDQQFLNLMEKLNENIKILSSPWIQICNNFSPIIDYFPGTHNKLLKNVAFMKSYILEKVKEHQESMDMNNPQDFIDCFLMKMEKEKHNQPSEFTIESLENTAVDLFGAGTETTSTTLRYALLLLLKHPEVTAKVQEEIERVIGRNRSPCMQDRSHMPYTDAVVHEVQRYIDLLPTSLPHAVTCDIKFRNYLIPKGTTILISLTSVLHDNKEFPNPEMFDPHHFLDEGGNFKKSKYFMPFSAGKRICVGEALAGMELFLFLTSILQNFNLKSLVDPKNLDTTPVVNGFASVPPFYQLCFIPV
Take `CN(Cc1ccccc1)C(=O)CCNC(=O)Cn1cnc2ccccc2c1=O`: the inhibition was 24.9% (inactive).

For the compound `c1ccc(-c2cn3c(n2)CCc2ccc4cccnc4c2-3)cc1`, the inhibition is 20.7% (inactive).

For `COc1ccc(C2CC(=O)n3c(nc4ccccc43)S2)cc1OC` (centres undefined), the inhibition is 14.4% (inactive).

Consider `COc1ccc(-c2oc(/N=C/N3CCCC3)c(C#N)c2-c2ccc(OC)cc2)cc1`, for which the inhibition was 96.9% (active).

For the compound `COc1ccc(N(CC(=O)NC2CCCCCCC2)S(=O)(=O)c2c(C)nn(C)c2C)cc1`, the inhibition is 40.5% (inactive).

Turning to `CC(=O)c1c(C)n([O-])c2ccccc2[n+]1=O`, the inhibition was -1.1% (inactive).

Regarding `CC1CCN(C(=O)CN(c2ccc(Oc3ccccc3)cc2)S(C)(=O)=O)CC1`, the inhibition was 50.7% (active).

Regarding `Cc1nn(C)cc1/C=C1\CCC/C(=C\c2cn(C)nc2C)C1=O`, the inhibition was -46.5% (inactive).

`CC1(C)CC(CCC(=O)Nc2ccccc2Cl)C(=O)O1` (centres undefined): the inhibition is -35.4% (inactive).

For `Cc1ccc(CNC(=O)C2CC(c3ccccc3[N+](=O)[O-])=NO2)o1` (centres undefined), the inhibition was -18.8% (inactive).

On to `CCOc1ncccc1C(=O)OCc1cn2cc(Cl)ccc2n1`, for which the inhibition is 45% (inactive).

Consider `CCOc1ccccc1NC(=O)CCN1CCN(S(=O)(=O)c2ccc(OC)cc2)CC1`, for which the inhibition is 41.4% (inactive).

Consider `O=C(CSc1nc2ccccc2o1)N1CCN(c2ccccc2)CC1`, for which the inhibition is 29.7% (inactive).

Consider `COc1ccc(N2CCN(C(=O)CSc3nc4cc(OC)c(OC)cc4cc3C#N)CC2)cc1`, for which the inhibition is 26.1% (inactive).

In the case of `CC(C)CCNC(=O)CN(C(=O)Cn1nnc(-c2ccc(F)cc2)n1)C1CCCC1`, the inhibition was 17.3% (inactive).

Consider `C=CCNc1nc(C)nc(OC)n1`, for which the inhibition was -13.4% (inactive).

For the compound `CCOc1ccc(C(=O)NCCCN2CCCC2=O)cc1`, the inhibition was 12.3% (inactive).

As for `CCN(CC)S(=O)(=O)c1ccc(NC(=O)CN(c2cccc(F)c2)S(C)(=O)=O)cc1`, the inhibition was 97.6% (active).

As for `COCCNC(=O)CN(C(=O)CCC(=O)Nc1cc(C)on1)c1ccc(C)cc1C`, the inhibition is -2.4% (inactive).

Take `CCCN1CCN(C(=O)Cn2ncc3ccccc32)CC1`: the inhibition was 1% (inactive).

Take `CCCc1nnc(NC(=O)c2cccs2)s1`: the inhibition is 14.9% (inactive).

Take `CCC(=O)N1CCc2cc(S(=O)(=O)NC(C(=O)N3CCc4ccccc4C3)C(C)C)ccc21` (centres undefined): the inhibition was 27% (inactive).

For the compound `CCOC(=O)Nc1ccc2c(c1)N(C(=O)CCN1CCN(CCO)CC1)c1ccccc1CC2`, the inhibition was -14% (inactive).

Regarding `Cc1c(C)c2cc3c4c(oc3c(C)c2oc1=O)CCCC4`, the inhibition is 9.6% (inactive).

Turning to `C/C(=N/NC(=O)c1ccc(NC(=O)c2ccc(F)cc2)cc1)c1ccccc1`, the inhibition is 3.1% (inactive).

`Cc1ccc(-n2nc(N)c3c(=O)oc(N(C)C)nc32)cc1`: the inhibition is 11.3% (inactive).

Consider `CCOc1cc(C)c(Cl)cc1S(=O)(=O)n1nnc2ccccc21`, for which the inhibition is 39.1% (inactive).

For the compound `O=C(CNCCO)NC12CC3CC(CC(C3)C1)C2`, the inhibition was -6% (inactive).

As to `CS(=O)(=O)N1CCN(C(=O)c2cc3ccccc3oc2=O)CC1`, the inhibition was -3.6% (inactive).

Turning to `Fc1ccc(OCc2nn3c(Cn4nnc5ccccc54)nnc3s2)cc1`, the inhibition is 23.6% (inactive).

`CCC(C)n1[nH]c(=O)cc1N` (centres undefined): the inhibition was -5.6% (inactive).

Consider `CCC(=O)c1ccc(OCC(O)CN2CC(C)OC(C)C2)cc1` (centres undefined), for which the inhibition is 18.3% (inactive).

`COc1cccc(OC)c1OCCN1CCN(C(=O)c2ccco2)CC1`: the inhibition is -24.9% (inactive).

For the compound `CSc1ccc(CCNC(=O)C2CCN(c3nnc(-n4cccc4)s3)CC2)cc1`, the inhibition was 37% (inactive).

`Cc1c(C(=O)N2CCOCC2)[nH]c2ccc(OCc3ccccc3)cc12`: the inhibition was 72.7% (active).

In the case of `CSCCC1NC2(C(=O)Nc3ccc(Cl)cc32)[C@@H]2C(=O)N(C3CCCC3)C(=O)[C@H]12` (some centres undefined), the inhibition was 76.1% (active).

In the case of `Nc1ccc(-c2nnc(-c3ccc(-c4ccccc4)cc3)o2)cc1`, the inhibition is 78.7% (active).

In the case of `O=C(CCc1ccccc1)Nc1ccc(NC(=O)C2CC2)nc1`, the inhibition is 25.9% (inactive).

As for `CCCCCCn1c(SCC(=O)c2ccccc2)nc2c1c(=O)[nH]c(=O)n2C`, the inhibition is 18.7% (inactive).

Take `Cc1cc(-c2ccc(/C=N/n3cnnc3)o2)c([N+](=O)[O-])cc1C`: the inhibition is 50.5% (active).

Turning to `COc1ccc(CC(=O)Nc2ccc3c(c2)CCC3)cc1S(=O)(=O)N1CCOCC1`, the inhibition is 59.8% (active).

As to `O=C(NCCc1ccccc1)/C(=C\c1ccc([N+](=O)[O-])cc1)NC(=O)c1ccccc1`, the inhibition is 3.8% (inactive).

With `CCSC(C)CC1C/C(=N/O)c2c(C)noc2C1` (centres undefined), the inhibition is 61.3% (active).

For `CN1C(=O)CC(N2CCN(c3ccccn3)CC2)C1=O` (centres undefined), the inhibition is 7.7% (inactive).

With `CCCCCCc1cc2cc(-c3nnc(-c4ccccc4)o3)c(=O)oc2cc1O`, the inhibition is 90.8% (active).

Regarding `O=C1C(=O)N(c2ccccc2)c2ccccc21`, the inhibition was 4.1% (inactive).

As to `CC(Oc1ccc(Cl)cc1)c1ccnn1S(C)(=O)=O` (centres undefined), the inhibition was 24.4% (inactive).

As for `CCn1c(C)nc2c1C(=O)c1ccccc1C2=O`, the inhibition is -0.9% (inactive).

In the case of `CCSc1nnc(NC(=O)Cc2ccccc2OC)s1`, the inhibition was 42.4% (inactive).

As for `CCC(Oc1ccccc1)C(=O)NCc1cccnc1` (centres undefined), the inhibition is 8.8% (inactive).

Consider `CSCc1cc(N(C)C)nc(SCc2ccc(Cl)cc2Cl)n1`, for which the inhibition is 56.7% (active).

In the case of `O=C(CCCn1c(=O)oc2ccccc21)Nc1cccnc1`, the inhibition is -30.9% (inactive).

As for `O=C(CSc1nc2ncccc2[nH]1)Nc1ccc2c(c1)OCCO2`, the inhibition was 95.5% (active).

For the compound `CCS(=O)(=O)c1ccc2c(c1)N(S(=O)(=O)c1ccccc1)CC(C(=O)O)O2` (centres undefined), the inhibition was 42.8% (inactive).

Regarding `COc1ccc(CCNC(=O)c2cc3sccc3n2C)cc1OC`, the inhibition was 26.8% (inactive).

For `COc1nc(OC)nc(N(C)CCO)n1`, the inhibition is 3% (inactive).

Regarding `CCOc1cc(-c2noc(CCC(=O)N3CCOCC3)n2)ccc1OC`, the inhibition is -11.7% (inactive).

For `Clc1cccc(N=C2NN=C(c3ccc4c(c3)OCCO4)CS2)c1`, the inhibition is 77.7% (active).

As for `CC(C)Oc1ccc(Oc2ccc(C(F)(F)F)cn2)cc1`, the inhibition was 23.3% (inactive).

With `Cc1cccc(NC(=O)CN2C(=O)CNC2=O)c1`, the inhibition is -16.3% (inactive).

`CCC(CC)C(=O)Nc1cc(C(=O)OC)cc(C(=O)OC)c1`: the inhibition is 9% (inactive).

Take `CN(C(=O)CSc1nnc(N)s1)c1c(N)n(Cc2ccccc2)c(=O)[nH]c1=O`: the inhibition was -12.4% (inactive).

For `O=C(NC1CCN(Cc2ccccc2)CC1)c1ccccc1F`, the inhibition was 7.8% (inactive).

For `COc1ccc(CCN2CNc3c(c(=O)n(C)c(=O)n3C)C2)cc1OC`, the inhibition is -29.7% (inactive).

Turning to `O=C1C(Cl)=C(N2CCOCC2)C(=O)N1c1ccccc1`, the inhibition was 5% (inactive).

For `O=C1NC(c2ccncc2)Nc2sc3c(c21)CCCC3` (centres undefined), the inhibition was 49.1% (inactive).

For the compound `COC(=O)CSc1snnc1-c1ccc(Cl)c(Cl)c1`, the inhibition was 6.6% (inactive).

Take `O=C(CSc1nnc(-c2ccccn2)n1-c1ccccc1)Nc1ccc2c(c1)OCO2`: the inhibition is 2.8% (inactive).

Turning to `CCc1nc2ccccc2n(CCOCCOCCn2c(=O)c(CC)nc3ccccc32)c1=O`, the inhibition was 24.5% (inactive).

`COC(=O)c1ccc(CSc2ccc3nnc(-c4ccccc4)n3n2)o1`: the inhibition was 96.2% (active).

On to `Cc1cc2ccccc2n2c(SCC(=O)N3CCN(C(=O)c4ccco4)CC3)nnc12`, for which the inhibition was -4.3% (inactive).

For `CCOC(=O)c1c(C)oc2ccc(OCC(=O)N(CC)CC)cc12`, the inhibition was -13.4% (inactive).

Turning to `CN(C(=O)C1CCOC1)c1nnc(-c2cccnc2)s1` (centres undefined), the inhibition was 0.8% (inactive).

In the case of `Cc1ccc(-c2nnc(-c3ccc(NC(=O)c4cccs4)cc3)o2)cc1`, the inhibition is 56.4% (active).

As for `COCCCNC(=O)COc1cc(C)c(Cl)c(C)c1`, the inhibition is -73.4% (inactive).

Consider `O=C(/C=C/c1cccs1)c1cc(Cl)ccc1OC(=O)N1CCOCC1`, for which the inhibition was 28.1% (inactive).

Regarding `C=CC[n+]1c(-c2ccc(C)cc2)csc1NNC(=O)Nc1ccccc1`, the inhibition was 8.5% (inactive).

Regarding `CCCC(=O)Nc1ccc2c(c1)nc1n2CCSC1`, the inhibition is 3.2% (inactive).

As to `CCN(CC)c1ccc(NC(=O)c2ccc(Cl)nc2)cc1`, the inhibition was -69.8% (inactive).

Regarding `O=C(CN(CC1CCCO1)C(=O)CNS(=O)(=O)c1ccccc1)NCc1ccccc1` (centres undefined), the inhibition is 2.4% (inactive).

With `Cc1ccc(N(CC(=O)Nc2cc(C)cc(C)c2)S(=O)(=O)c2cccc3nonc23)cc1`, the inhibition was 48.7% (inactive).

Regarding `CCCC(=O)Nc1ccccc1N1CCN(C(=O)c2ccccc2)CC1`, the inhibition is 35.7% (inactive).

For the compound `CCOc1cc(-c2cc(-c3ccc(OC)cc3)nc(N)c2C#N)ccc1O`, the inhibition was 47.2% (inactive).

As for `CC(CNC(=O)c1ccc(Br)o1)NC(=O)c1ccc(Br)o1` (centres undefined), the inhibition was 25.6% (inactive).

On to `CN(C)c1ccc(CNC23CN4CN(CN(C4)C2)C3)cc1`, for which the inhibition is -4.7% (inactive).

Consider `Cc1cc(NC(=O)CCC(=O)N(c2ccccc2)C(C(=O)NC2CCCC2)c2ccncc2)no1` (centres undefined), for which the inhibition was 55.9% (active).

Take `O=C(NCc1ccccc1)C1CCCN(S(=O)(=O)c2cccs2)C1` (centres undefined): the inhibition was 81.9% (active).

For the compound `CCCOc1ccc(N2C(=O)CC(N(CCc3ccc(S(N)(=O)=O)cc3)C(C)=O)C2=O)cc1` (centres undefined), the inhibition was -11.4% (inactive).

`CCNC(=O)c1sccc1-n1cccc1`: the inhibition was 16.1% (inactive).

With `CN1CCN(C(=O)C2C3C=CC(C3)C2C(=O)O)CC1` (centres undefined), the inhibition is -9.2% (inactive).

Regarding `COc1ccc(NC(=O)c2c(SC)nsc2SC)cc1`, the inhibition was 12.2% (inactive).

Take `CC(=O)Nn1cc2c(=O)n(C)c(=O)n(C)c2c1`: the inhibition is -1.4% (inactive).

With `CCCCC(=O)Nc1ccc2c(c1)OCCO2`, the inhibition was 60.5% (active).

As for `Cc1ccc(NC(=O)C(C)c2cccc(C(=O)c3ccccc3)c2)cc1` (centres undefined), the inhibition was 57.9% (active).

For `CCCOC(=O)CC1C(=O)NCCN1Cc1ccc(F)cc1` (centres undefined), the inhibition is 6.4% (inactive).

For `O=C(Cn1cc2c(n1)CCCCC2)NCCN1CCOCC1`, the inhibition was -11.3% (inactive).

With `Cc1cccc(-n2nc3c(c2NC(=O)c2ccc(Br)o2)CSC3)c1C`, the inhibition was 72.3% (active).

Regarding `O=C(c1cc(-c2cccs2)on1)N1CCCCC1`, the inhibition is -21.4% (inactive).

For `CCOc1ccc(OCC)c(NC(=O)C(NS(=O)(=O)c2ccc3c(c2)oc(=O)n3C)C(C)C)c1` (centres undefined), the inhibition was 17.9% (inactive).

As usually defined, the inhibition is the relative decrease from the control value, in per cent.
